TGFb inhibitor: blocks TGF-b signaling; HepG2 CAGA-GFP TGF-b/SMAD3 reporter, GFP fluorescence, 18 h; TGF-beta stimulated, 500 pg/mL final; Potency, µM (highest dose often 46.1 µM), inactives show top-dose activity, negative = inhibition, usual class: inhibitors; hit rate 1.2% among 410,000; AID 588855; note: potency is the fitted concentration of half-maximal effect; % is set by controls: 0 for no effect and ±100 for the full control effect; nearly all actives have a fitted effect of over 65% in size
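Inhibition of TGF-beta-driven CAGA-GFP reporter expression in HEPG2 cells is measured by cellular GFP fluorescence after 18 h stimulation with 500 pg/mL recombinant TGF-beta in 1% FBS medium at 37 degrees C.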
HepG2 viability: counter-screen for TGF-b inhibitors: cytotoxicity in HepG2 cells | AID 588856 | HepG2 CAGA-GFP viability, ATP luminescence, 18 h | hit rate 0.76% among 410,000 | Potency, µM (doses to about 46.1 µM), for inactives: at the highest dose activity change, negative = cytotoxicity, hits mostly cytotoxic; note: potency is the fitted concentration of half-maximal effect
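CellTiter-Glo luminescence gave cytotoxicity after 18 hours at 37 degrees C. The cells were HepG2 CAGA-GFP in 1% FBS DMEM, stimulated with 500 pg/mL TGF-beta after compound addition. %Activity was normalised to no-cell wells (complete cell-killing) and DMSO (no toxicity), and curves were fitted and classified.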
TDP1 cell CPT: growth inhibition of DT40 Tdp1-/-;hTDP1 cells with camptothecin (screen for TDP1 inhibitors) | chicken DT40 Tdp1-/-;hTDP1 cells + 20 nM CPT, ATP luminescence, 48 h | hit rate 12% among 420,000 | AID 686979 | Potency, µM (titrated, usually from 46.2 µM), without a hit: at the highest dose activity change, negative = growth inhibition, most hits filed as inhibitors; note: potency is the fitted concentration of half-maximal effect; % is set by controls: 0 for no effect and ±100 for the full control effect; nearly all actives have a fitted effect of over 55% in size
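Chicken DT40 Tdp1-/- cells complemented with human TDP1, 400 cells/well, exposed to compounds plus 20 nM camptothecin for at least 48 h at 37 C; viability read as ATP content by CellTiter-Glo luminescence.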
TDP1 block: inhibitors of human tyrosyl-DNA phosphodiesterase TDP1; recombinant TDP1, AlphaScreen DNA substrate cleavage; hit rate 0.28% among 350,000; Q9NUW8; Potency, µM (top dose mostly 130 µM), without a hit: at the highest dose activity change, negative = inhibition, hits mostly inhibitors; AID 485290; note: potency is the fitted concentration of half-maximal effect; % is set by controls: 0 for no effect and ±100 for the full control effect; nearly all actives have a fitted effect of over 40% in size
Target sequence (Q9NUW8 whole entry, looked up): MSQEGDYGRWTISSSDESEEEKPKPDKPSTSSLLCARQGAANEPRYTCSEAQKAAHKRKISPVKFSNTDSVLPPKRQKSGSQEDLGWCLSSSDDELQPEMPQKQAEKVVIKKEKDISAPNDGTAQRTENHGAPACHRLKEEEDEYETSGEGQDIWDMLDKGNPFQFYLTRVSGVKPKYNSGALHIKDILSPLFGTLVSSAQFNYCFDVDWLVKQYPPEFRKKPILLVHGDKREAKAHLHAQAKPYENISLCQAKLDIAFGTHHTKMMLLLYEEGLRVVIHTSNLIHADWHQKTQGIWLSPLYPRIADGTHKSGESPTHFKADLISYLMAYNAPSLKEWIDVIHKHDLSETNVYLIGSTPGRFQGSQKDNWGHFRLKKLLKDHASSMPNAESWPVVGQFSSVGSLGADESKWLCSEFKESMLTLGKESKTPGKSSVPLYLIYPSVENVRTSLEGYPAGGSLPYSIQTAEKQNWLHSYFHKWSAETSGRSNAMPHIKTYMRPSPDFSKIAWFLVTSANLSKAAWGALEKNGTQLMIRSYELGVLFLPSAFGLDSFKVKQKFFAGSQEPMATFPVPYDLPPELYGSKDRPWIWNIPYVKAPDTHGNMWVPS
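Recombinant E. coli-expressed Tdp1 (1 nM) preincubated with compound 15 min at RT, then 5'-biotin/3'-phosphotyrosine-FITC DNA substrate (15 nM) added for 5 min. AlphaScreen beads (10 ug/ml) added, 10 min RT; tyrosine-FITC cleavage read as signal loss.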
IL-1B inflam inh: inflammasome signaling inhibition, IL-1 beta readout. hit rate 4.7% among 360,000. THP-1 LPS/ATP IL-1B secretion, AlphaLISA, 16 h; hits give low values. activity change, % at 57.5 µM; in the data active = activity change below about -50%; inconclusive = mostly about -30% to -49%; note: % is set by controls: 0 for no effect and ±100 for the full control effect
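Secreted IL-1B measured by AlphaLISA bead assay after 16 h compound exposure of THP-1 cells; compounds (final up to 57.5 uM) added 1 h before LPS (250 ng/mL) and ATP (1.25 mM) stimulation; lower signal means less secretion.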
TDP1 cell noCPT: qHTS for Inhibitors of human tyrosyl-DNA phosphodiesterase 1 (TDP1): qHTS in cells in absence of CPT; DT40 Tdp1-/- hTDP1 cells, no CPT, ATP luminescence, 48 h; Potency, µM (titrated, usually from 46.2 µM), inactives show top-dose activity change, negative = growth inhibition, hits mostly inhibitors; hit rate 15% among 420,000; note: potency is the fitted concentration of half-maximal effect; % is set by controls: 0 for no effect and ±100 for the full control effect; nearly all actives have a fitted effect of over 55% in size
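No-CPT arm: Tdp1-/-;hTDP1 DT40 cells (400/well) plus compounds, incubated ≥48 hr at 37 °C. Readout CellTiter-Glo luminescence.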
* hit, by the source's call; u = inconclusive; x = no result shown; [ ] = remark or other dose. An excerpt weighted towards active compounds, which were near 19% of everything screened. Unless noted, calls come from the whole dose curve; as a rule, active = well fitted curve in the direction sought with a large enough effect; inconclusive = small, poorly fitted or top-dose-only effect, or another doubt; inactive = no such curve, though single readings can be large; an effect the other way counts as inactive or inconclusive.

SMILES	TGFb inhibitor	HepG2 viability	TDP1 cell CPT	TDP1 block	IL-1B inflam inh	TDP1 cell noCPT
COc1ccc(/C=C/c2onc(C)c2S(=O)(=O)N2CCC(C(=O)N3CCCCC3)CC2)cc1	u	-2.7%	u	0.9%	x	u
Cc1cc(C)cc(N(C)S(=O)(=O)c2nnc(NC(=O)COc3ccc(C)c(C)c3)s2)c1	0.0%	-26.2%	-12.9%	-3.9%	x	-13.3%
Cc1cccc(Cn2cc3c(=O)n(CC(=O)Nc4c(C)cccc4C)nc-3c3cc(F)ccc32)c1	-4.5%	2.9%	-0.9%	2.8%	x	-7.9%
COc1ccc(-c2nc(S(=O)(=O)c3ccc(C)cc3)c(N3CCCC3)o2)cc1	-4.6%	3.5%	-19.1%	6.2%	18.6	-24.6%
CS(=O)(=O)N1CCN(C(=O)c2cc(-c3ccncc3)nc3ccc(Cl)cc23)CC1	24.6%	-2.9%	-12.6%	1.0%	-9.4	u
Cc1cc(Nc2cccc(Cl)c2)nc(-c2ccccc2O)n1	u	-59.3%	29.1µM*	x	u	u
Cc1ccc(S(=O)(=O)N2CCC(=O)N(CCOCc3ccccc3)CC2)cc1	-3.6%	-15.5%	u	1.3%	-5.7	u
COc1ccc(Cl)cc1C(=O)NNC(=O)CCNS(=O)(=O)c1ccccc1	13.4%	5.3%	-10.2%	1.7%	13.9	-16.6%
CN(C)c1cc2c(cc1NC(=O)c1ccc(F)cc1)n(C)c(=O)n2C	-11.3%	-5.4%	u	3.7%	x	23.1µM*
Cc1nn(-c2ccccc2)c(N2CCCC2)c1/C=N/NC(=O)c1ccccc1O	-9.9%	-28.5%	u	6.8%	14.5	u
Cc1cc(C)c(OCCOCCn2c(-c3ccc(Cl)cc3)nc3ccccc3c2=O)c(C)c1	13.8%	-13.4%	u	x	x	-12.4%
COc1ccc(C(=O)N/N=C/c2ccccc2OC(=O)c2ccccc2)cc1	u	-67.1%	0.581µM*	-11.4%	116.7	0.517µM*
Cc1ccc(CNC(=O)c2ccc(S(=O)(=O)Nc3c(C)n(C)n(-c4ccccc4)c3=O)cc2)cc1	-10.3%	0.5%	u	3.8%	7.2	20.6µM*
COc1ccccc1NC(=O)COC(=O)CCn1c(C)csc1=O	-15.9%	-3.2%	15.4%	0.4%	6.9	3.6%
CCCCOc1ccc(NC(=O)CN2CCN(Cc3ccccc3)CC2)cc1	u	-44.6%	u	4.0%	0.0	u
CSCc1c(C(=O)N2CCCc3ccccc32)oc2ccccc12	-14.9%	-23.5%	14.6µM*	5.2%	-0.7	u
Cc1ccc2c(c1)cc1c(=O)n(Cc3cccc(Cl)c3)nc(C)n12	5.0%	-6.5%	u	-5.1%	x	u
Cc1c(C(=O)N2CCOCC2)oc2c1-c1nn(CC(=O)NCc3ccccc3)cc1CC2	-19.4%	-18.0%	u	5.1%	x	u
CCCNC(=O)C[C@H]1C[C@H]2c3cc(NC(=O)Nc4ccc(F)cc4)ccc3O[C@H]2[C@@H](CO)O1	8.8%	0.1%	1.84µM*	x	-6.1	2.31µM*
COc1ccc(-c2oc3ccc(N4CCOCC4)cc3c2C#Cc2ccc(N)cc2)cc1	u	-6.4%	7.31µM*	x	46.6	6.51µM*
Cc1cc(C)n(-c2nc(NCCN(C)C)c3c4c(sc3n2)CCCC4)n1	u	4.47µM*	8.2µM*	8.4%	-98.4*	6.51µM*
CCCCn1c(=O)[nH]c(=O)c2c1nc(-c1ccc(C)c([N+](=O)[O-])c1)n2CC	-0.4%	-5.6%	u	4.9%	-18.0	20.6µM*
CCCCn1c(=O)[nH]c(=O)c2c1nc(-c1ccc3ccccc3c1)n2CC	-7.1%	-6.8%	u	5.4%	-4.6	u
COc1ccccc1NC(=O)CN(c1cc(C)cc(C)c1)S(=O)(=O)c1c(C)[nH]c(=O)[nH]c1=O	-2.8%	-0.3%	-1.0%	8.1%	x	-1.9%
COc1ccc(C(C(=O)NC(C)(C)C)n2c(=O)c(-c3cc4ccccc4[nH]3)nc3ccccc32)cc1 (configuration not stated)	x	x	u	x	-7.0	u
SMILES	TGFb inhibitor	HepG2 viability	TDP1 cell CPT	TDP1 block	IL-1B inflam inh	TDP1 cell noCPT
CC(C)(C)OC(=O)C1=NOC2(C=CC(=O)C=C2)C1	x	x	x	5.0%	x	x
CCNc1ncc2nc(-c3ccc(Cl)cc3)c(=O)n(C)c2n1	x	x	-2.9%	x	x	0.1%
Cc1ccc(NC(=O)Cn2cc(C(=O)c3cccs3)c3ccccc32)cc1C	u	-16.1%	u	2.1%	x	u
Cc1cc(C)n(-c2nc(NC(C)C)nc(NC(C)(C)C)n2)n1	3.2%	-14.6%	1.26µM*	0.5%	x	0.794µM*
Cc1cc(C)cc(-n2c(C)nc3cc(C(=O)NCc4ccc(F)cc4)ccc32)c1	u	-11.5%	u	2.6%	x	14.6µM*
O=C(N/N=C\c1ccc([N+](=O)[O-])o1)c1cncc(Br)c1	u	-113.2%	4.61µM*	x	-79.0*	6.51µM*
O=C(COc1ccc2oc3c(c2c1)CCCC3)Nc1ccc(Cl)cc1	42.6%	0.3%	u	x	x	u
O=c1[nH]c(NCCO)nnc1Cc1ccccc1	7.1%	26.0%	11.5%	0.8%	9.8	1.7%
FC(F)(F)c1cccc(NC(=S)Nc2cccc(NC(=S)Nc3cccc(C(F)(F)F)c3)n2)c1	u	-26.2%	29.1µM*	7.1%	-86.3*	20.6µM*
COc1cccc(NC(=O)Nc2nnc(N3C(C)CCCC3C)s2)c1 (configuration not stated)	0.0%	-25.8%	u	x	41.2	18.4µM*
Cc1ccc(OCC(=O)OCc2cc(=O)n3nc(C4CCCCC4)sc3n2)cc1C	u	-10.0%	-21.1%	1.9%	x	1.4%
C[C@@H]1CN([C@H](C)CO)C(=O)c2c(c3ccccc3n2C)-c2ccccc2CO[C@H]1CN(C)Cc1cccc(C(=O)O)c1	-1.3%	4.3%	-19.5%	x	-13.1	-15.7%
COc1ccccc1N1CCN(C(=O)/C=C/c2ccc(C)cc2)CC1	25.7%	21.3%	u	5.5%	7.8	13µM*
O=[N+]([O-])c1ccc(Cl)cc1NCc1cccnc1	-7.1%	13.1%	7.4%	x	-9.4	3.2%
CCOc1ccccc1NC(=O)Cn1cc(C(=O)c2cccc(OC)c2)c(=O)c2ccc(C)nc21	29.1%	4.0%	u	5.3%	x	u
O=C(C1CCN(c2nnc(-n3cccc3)s2)CC1)N1CCN(Cc2ccc3c(c2)OCO3)CC1	-18.9%	-10.2%	u	-2.6%	2.1	14.6µM*
Cc1cc(C)n(-c2nc3sc4c(c3c3nnc(SCC(N)=O)n23)CC(C)(C)OC4)n1	6.7%	-19.1%	4.8%	2.4%	-21.5	-23.6%
Cc1ccccc1NC(=O)C(NS(=O)(=O)c1ccc2c(c1)c(=O)n(C)c(=O)n2C)c1ccccc1 (configuration not stated)	-2.9%	-2.9%	u	2.6%	-3.5	16.4µM*
CCCNC(=O)C1(C)CCCN(Cc2cc(-c3ccccc3)nn2C)C1 (configuration not stated)	-16.2%	-31.2%	u	x	-7.6	16.4µM*

Compound activity deposited in PubChem BioAssay by National Center for Advancing Translational Sciences (NCATS).
